Screens: PubChem, Sanford-Burnham Center for Chemical Genomics
Many of the other results were omitted from the sample, so hits are more common in it than they were.
Artemis endo inh – Artemis (human) endonuclease inhibition; Q96SD1; AID 686954; recombinant Artemis, quenched FAM hairpin cleavage fluorescence; 30,000 tested, 0.78% active; inhibition, % at 10 µM;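 active = at 10 µM dose, at least 30% inhibition, measured as corrected fluorescence normalized to stimulator and neutral control wells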
Target sequence (Q96SD1 whole entry, looked up): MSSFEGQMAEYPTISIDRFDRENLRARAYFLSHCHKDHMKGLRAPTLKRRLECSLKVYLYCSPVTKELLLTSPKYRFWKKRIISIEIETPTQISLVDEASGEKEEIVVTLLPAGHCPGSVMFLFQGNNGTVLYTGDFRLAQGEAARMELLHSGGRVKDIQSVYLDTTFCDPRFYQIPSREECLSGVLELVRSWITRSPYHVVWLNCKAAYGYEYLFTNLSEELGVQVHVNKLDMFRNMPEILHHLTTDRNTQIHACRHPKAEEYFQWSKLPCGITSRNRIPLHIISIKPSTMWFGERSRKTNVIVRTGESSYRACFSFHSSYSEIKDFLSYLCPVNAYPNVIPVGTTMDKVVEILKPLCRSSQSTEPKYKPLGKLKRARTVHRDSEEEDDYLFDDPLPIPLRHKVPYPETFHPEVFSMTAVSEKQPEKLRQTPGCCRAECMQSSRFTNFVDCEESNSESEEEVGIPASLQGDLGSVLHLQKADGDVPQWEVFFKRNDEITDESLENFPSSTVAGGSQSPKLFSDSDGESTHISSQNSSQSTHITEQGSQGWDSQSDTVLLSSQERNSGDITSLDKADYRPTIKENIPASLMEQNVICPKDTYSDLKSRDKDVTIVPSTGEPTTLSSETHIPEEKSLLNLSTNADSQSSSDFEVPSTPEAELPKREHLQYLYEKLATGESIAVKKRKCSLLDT
Active calls of the source: *.

Screening CCCCOc1ccc(NC(=O)CN2CCN(C(=O)OCC)CC2)cc1 returned Artemis endo inh 0.1.
CCc1ccc2[nH]c(=O)c(CN(Cc3ccccc3)Cc3nnnn3Cc3ccco3)cc2c1 was read as Artemis endo inh 21.1.
`Cc1cc(C)c2cc(CN(Cc3ccc4c(c3)OCO4)Cc3nnnn3Cc3ccco3)c(=O)[nH]c2c1` gave Artemis endo inh 40.2*.
For O=C(Nc1ccc(N2CCCCC2)cc1)c1ccc(F)cc1 the results were Artemis endo inh 10.1.
Screening CC1Cc2ccccc2N1C(=O)Cn1cc([N+](=O)[O-])cn1 (stereo unspecified) returned Artemis endo inh 8.1.
`N#Cc1c(-c2ccccc2)c(-c2ccccc2)nn(CC(=O)NNC(=O)Nc2ccc(Cl)c(Cl)c2)c1=O` gave Artemis endo inh 30.1*.
Screening O=C(Cn1c(SCC(=O)NC2CCCC2)nnc1-c1ccncc1)Nc1ccc2c(c1)OCO2 returned Artemis endo inh -0.3.
Screening Nc1nc(CSCCO)nc(Nc2ccccc2)n1 returned Artemis endo inh -2.7.
Screening CCC(C)n1c(NC(=O)c2ccccc2)c(C#N)c2nc3ccccc3nc21 (stereo unspecified) returned Artemis endo inh 38.6*.
O=C(CCSc1ccccc1)Nc1ccc(OCc2ccccc2)cc1 was read as Artemis endo inh -4.8.
Screening COc1ccc(C(C(=O)NC(C)(C)C)N(CC2CCCO2)C(=O)CCC(=O)Nc2cc(C)on2)cc1 (stereo unspecified) returned Artemis endo inh -1.7.
For Cc1nc2ccccc2nc1N1CCOCC1 the results were Artemis endo inh 4.2.
O=C(CCCc1ccccc1)Nc1cccnc1 was read as Artemis endo inh -5.4.
For CCOC(=O)Cc1csc(NC(=O)CCCCCN2C(=O)c3cccc4cccc(c34)C2=O)n1 the results were Artemis endo inh 14.1.
`CC(C)CCNC(=O)NC(=O)COC(=O)/C=C/c1cnc2ccccc2n1` gave Artemis endo inh 2.0.
Screening Cc1ccc(NC(=O)CN2C(=O)S/C(=C\c3cccn3-c3cccc(C(=O)O)c3)C2=O)c(C)c1 returned Artemis endo inh 32.0*.
COc1ccc(/C=N/NC(=O)c2nc(-c3ccccc3)cc(-c3ccccc3)n2)cc1 was read as Artemis endo inh 35.3*.
For O=C(/C=C/c1ccccc1)c1cc(Br)ccc(=O)c1O the results were Artemis endo inh 36.4*.
For Cc1ccc2c(c1)c(=O)c1c3n2CCN(C(=O)CCl)C3CC1 (stereo unspecified) the results were Artemis endo inh 33.8*.
Cc1ccc(-c2n[nH]c(=S)n2/N=C/C=C\c2ccccc2[N+](=O)[O-])cc1 was read as Artemis endo inh 27.0.
Screening COc1cccc(/C=N/NC(=O)c2c(-c3ccccc3)noc2C)c1O returned Artemis endo inh 6.8.
`COc1cc(C)c(Cl)cc1S(=O)(=O)NCC1CCCO1` (stereo unspecified) gave Artemis endo inh -1.1.
Screening Cc1csc(Nc2ccccc2C(F)(F)F)n1 returned Artemis endo inh -2.7.
O=C1C2C3c4ccccc4C(c4ccccc43)C2C(=O)N1Cc1cccnc1 (stereo unspecified) was read as Artemis endo inh 4.1.
`CCOC(=O)c1c(NC(=S)NC(=O)c2cnn(CC)c2)sc2c1CCC(C)C2` (stereo unspecified) gave Artemis endo inh -5.3.
O=C(Nc1cn(-c2ccccc2)nc1-c1cccs1)c1ccco1 was read as Artemis endo inh 13.7.
For Cc1cc(C)n(-c2nc(NC(C)(C)C)nc(NC(C)(C)C)n2)n1 the results were Artemis endo inh -4.3.
`C(=N\N1CCN(C2c3ccccc3-c3ccccc32)CC1)/c1ccccn1` gave Artemis endo inh 32.3*.
For N#Cc1c(N)n(CCNC(=O)c2ccc(Cl)cc2)c2nc3ccccc3nc12 the results were Artemis endo inh -0.4.
`Cc1cc(C)c(S(C)(=O)=O)c(Oc2ccc(C(C)(C)C)cc2)n1` gave Artemis endo inh 4.1.
For CC(=O)N(CCCCN1C(=O)c2ccccc2C1=O)c1ccc(C)cc1 the results were Artemis endo inh 5.1.
For Cc1cc(NS(=O)(=O)c2ccc(NC(=O)c3ccco3)cc2)no1 the results were Artemis endo inh 6.8.
For Cc1ccc(-c2noc(CCC(=O)NCCN3CCc4ccccc4C3)n2)cc1 the results were Artemis endo inh 10.4.
For C/C(=N\O)c1ccccc1C(=O)O the results were Artemis endo inh 46.1*.
CN(C)c1nc(SCc2ccc(Cl)cc2)nc2c1CCCC2 was read as Artemis endo inh 1.7.
Screening Cc1cc(C)n(-c2nc(Nc3ccccc3C(F)(F)F)nc(-n3nc(C)cc3C)n2)n1 returned Artemis endo inh 57.0*.
For COc1ccc(CCc2nc(C)ccc2O)cc1 the results were Artemis endo inh -5.5.
Screening N#CCN1CCN(CCC(=O)Nc2ccc(OCc3ccccc3)cc2)CC1 returned Artemis endo inh -2.9.
`CC(C)CC(c1nnnn1CCc1ccccc1)N1CCC(C(N)=O)CC1` (stereo unspecified) gave Artemis endo inh -4.1.
For N=c1ncn(CC(O)CO)c2nc(N3CCOCC3)[nH]c12 (stereo unspecified) the results were Artemis endo inh 3.4.
CC(=O)N(/N=C1\Sc2ccccc2C1=O)c1ccc(C)cc1C was read as Artemis endo inh 10.1.
Screening Cc1[nH]n(-c2ccccc2)c(=O)c1-c1cccc(Cl)c1 returned Artemis endo inh 6.9.
`Cc1c(Cl)c(-c2n[nH]c(=S)n2-c2ccc(F)cc2)nn1C` gave Artemis endo inh -1.4.
For CCCn1c2ccccc2c2nnc(SC(CC)C(=O)Nc3cc(C)on3)nc21 (stereo unspecified) the results were Artemis endo inh 0.8.
Screening O=C(Nc1c(Cl)cc(Cl)cc1C(=O)NCc1cccnc1)c1ccc(Cl)cc1Cl returned Artemis endo inh 0.0.
Screening COc1ccc(NC(=O)c2cc(S(=O)(=O)N3CCS(=O)(=O)CC3)ccc2Cl)cc1 returned Artemis endo inh -4.2.
`CCCCn1c(=O)n(CC(=O)Nc2ccc(OC)c(Cl)c2)c(=O)c2c1nc(CO)n2CCC` gave Artemis endo inh 0.2.
For CC1CC(N(C(=O)c2ccccc2Cl)c2ccccc2)c2ccccc2N1 (stereo unspecified) the results were Artemis endo inh 2.4.
Cc1cc(C(=O)CN2C(=O)NC(c3ccccc3)(c3ccccc3)C2=O)c(C)n1Cc1ccccc1 was read as Artemis endo inh 4.1.
